According to PubChem BioAssay (NCATS):
Results filed as inconclusive are left out. Active and inactive are the calls of the source. Unless noted, the call rests on the fitted dose curve; in most records, active means well fitted curve in either direction with a large enough effect (not every such curve was filed as active); inconclusive means small, poorly fitted or top-dose-only effect, or another doubt; inactive means flat fitted curve, though single readings scatter.

How the values were obtained:
[1] = target: Lysosomal acid glucosylceramidase (Homo sapiens) (UniProt P04062); assay: Glucocerebrosidase-p2 (AID 348; in the data active means potency below about 10 µM; further: potency means the concentration at half of the fitted maximal effect); conditions: purified GBA, blue fluorogenic substrate, 40 min
Outline: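 Normal human glucocerebrosidase (0.2 nM) with blue fluorogenic substrate (80 uM final) in citrate/phosphate pH 5.9 with 10mM sodium taurocholate, 0.01% tween-20; 40 min RT, NaOH/glycine stop; fluorescence Ex 365/Em 440; AC50 from a titration from 0.6 nM upwards.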

[2] = AP1 Signaling Pathway (AID 357); conditions: ME-180 AP-1-bla reporter, EGF-induced, beta-lactamase ratio, 5 h; at 7.69 µM (top of the series) unless noted; further: on the % scale 0 is the no-effect control and ±100 the full control effect
Outline: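 AP-1-bla ME-180 cells with beta-lactamase reporter under AP-1 response element, stimulated with EC50 EGF; compounds titrated, 5 hours at 37 degrees Celsius. CCF4 read at 460/530 nm ratio; positive and negative modulators judged by AC50.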

[3] = target: Cytochrome P450 1A2 (Homo sapiens) (UniProt P05177); assay: p450-cyp1a2 (AID 410; calls by dose curve; further: potency means the concentration at half of the fitted maximal effect;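 on activity change, negative = inhibition: -100% = full effect of reference inhibitor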); conditions: recombinant CYP1A2, luciferin-ME demethylation, luminescence; series mostly up to 57 µM
Outline: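 20nM CYP1A2, 100uM Luciferin-ME (=Km), 100mM KPO4; cpd 10 min RT; +NADPH regen, 60 min RT; stop/detect 20 min; luminescence. Normalized to furafylline 57 uM = full inhibition.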

[4] = NFAT Signaling Pathway (AID 444); conditions: Jurkat NFAT-bla M1, carbachol, beta-lactamase ratio, 5 h; at 7.69 µM (top of the series) unless noted;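 further: carbachol stimulus at about its EC50 of 1 µM final; on the % scale 0 is the no-effect control and ±100 the full control effect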
Outline: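 Jurkat cells carrying an NFAT-driven β-lactamase reporter and co-transfected muscarinic M1 receptor were treated with compound plus carbachol (1 uM final, an EC50 level) for 5 h at 37 °C. CCF4 loading followed for 1 h at RT; 460/530 nm ratio gave %activity.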

[5] = Stat Signaling Pathway (AID 446); conditions: ME-180 SIE beta-lactamase reporter, IL-6 stimulated, 5 h; at 7.69 µM (top of the series) unless noted;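 further: ME-180 cervical cancer cells given 40 pM IL-6 alongside compound; SIE-controlled beta-lactamase reporter measured as 460/530 nm FRET emission ratio; on the % scale 0 is the no-effect control and ±100 the full control effect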
Outline: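 FRET read-out (405 nm excitation, 460/530 nm emission) of a beta-lactamase reporter under a STAT-inducible element in ME-180 cervical carcinoma cells. Cells with compound receive 40 pM IL-6 for 5 h. Values are normalised to AC90 stimulation and AC90 JAK-inhibitor controls.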

[6] = target: Glucocorticoid receptor (Homo sapiens) (UniProt P04150); assay: GR-GFP Redistribution (AID 450;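 active means compounds whose dose series gives a full or clear partial fitted curve of increased nuclear translocation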; further: potency means the concentration at half of the fitted maximal effect); conditions: U2OS GR-GFP nuclear translocation, laser cytometry, 2 h
[7] = target: Glucocorticoid receptor (Homo sapiens) (UniProt P04150); assay: GR-EFC Redistribution (AID 451; calls by dose curve; further: potency means the concentration at half of the fitted maximal effect); conditions: CHO-K1 GR-EFC translocation, beta-gal luminescence, 2 h
Outline: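 CHO-K1 cells stably expressing nuclear-localized β-gal enzyme acceptor and GR fused C-terminally to the enzyme donor fragment; ligand-driven nuclear translocation restores β-gal by complementation. Compounds titrated up to 46 uM final, 2 h at 37 °C; luminescence read.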

[8] = target: Mitogen-activated protein kinase 10 (Mus musculus) (UniProt Q61831); assay: JNK3 AlphaScreen Assay (AID 530); conditions: JNK3 lysate, c-Jun phosphorylation; series mostly up to 57.1 µM;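 further: kinase came from lysate of stimulated human HepG2 cells; signal reports phosphorylation of biotinylated GST-cJun 1-79 at Ser73 with 10 µM ATP; on the % scale 0 is the no-effect control and ±100 the full control effect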
Outline: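 Biotinylated GST-cJun(1-79) served as substrate for JNK3 in HepG2 lysates stimulated with IL-1beta and TNF-alpha. ATP was 10 uM final, pH 7.6. Ser73 phosphorylation was quantified by AlphaScreen (680 nm excitation).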

[9] = target: 3',5'-cyclic-AMP phosphodiesterase 4B (Homo sapiens) (UniProt Q07343); assay: qHTS Assay for Inhibitors of PDE-IV (AID 607; active means well fitted activation curve with a large enough effect in the main read-out, with a control signal flat, not every such curve was filed as active; further: % of control where 0% means no effect); conditions: HEK293 ACTOne CNG channel cells, membrane potential fluorescence; series mostly up to 22.9 µM
Outline: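 Cell-based read-out of cAMP via a modified cyclic nucleotide-gated channel and membrane potential dye (535/590 nm) in HEK293 cells expressing PDE4 endogenously. Compounds tested up to 22.9 uM final; 100 uM RO 20-1724 reference.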

[10] = target: Cytochrome P450 3A4 (Homo sapiens) (UniProt P08684); assay: qHTS Assay for Inhibitors and Substrates of Cytochrome P450 3A4 (AID 884; active means well fitted curve in the direction sought with a large enough effect; an effect the other way counts as inactive or inconclusive; further: potency means the concentration at half of the fitted maximal effect; nearly all actives have a fitted effect of over 50% in size); conditions: recombinant CYP3A4, Luciferin-PPXE luminescence; series mostly up to 57.1 µM
Outline: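 Luminescent readout of luciferin produced by CYP3A4 (20 nM) dealkylation of Luciferin-PPXE, 25 uM (its KM). NADPH-driven reaction ran 60 min at RT after 10 min compound preincubation; data scaled to 57 uM ketoconazole as 100% inhibition.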

[11] = target: Cytochrome P450 3A4 (Homo sapiens) (UniProt P08684); assay: qHTS Assay for Activators of Cytochrome P450 3A4 (AID 885; active means well fitted curve in the direction sought with a large enough effect; an effect the other way counts as inactive or inconclusive; further: nearly all actives have a fitted effect of over 65% in size); conditions: recombinant CYP3A4, Luciferin-PPXE luminescence, 60 min; series mostly up to 57.1 µM
Outline: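 Luminescent readout of luciferin formed from 25 uM Luciferin-PPXE (KM level) by 20 nM CYP3A4 in 200 mM KPO4, with 60 min NADPH-driven reaction at room temperature after 10 min compound exposure. Ketoconazole (57 uM) defined 100% inhibition.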

[12] = Primary qHTS for small molecule stabilizers of the endoplasmic reticulum resident proteome: Secreted ER Calcium Modulated Protein (SERCaMP) assay (AID 1508630; active means well fitted curve in the direction sought with a large enough effect; an effect the other way counts as inactive or inconclusive; further: on the % scale 0 is the no-effect control and ±100 the full control effect); conditions: SH-SY5Y GLuc-SERCaMP (Gaussia luciferase released on ER calcium loss) secretion, thapsigargin, luminescence; series mostly up to 38.4 µM
Outline: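 The SH-SY5Y reporter protocol was run at 3 concentrations up to 38.3 uM (primary) or 11 concentrations (follow-up): 16 h compound, 100 nM thapsigargin for 4 h, then extracellular luciferase luminescence.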

[13] = target: Cytochrome P450 2C9 (Homo sapiens) (UniProt P11712); assay: qHTS Assay for Inhibitors and Substrates of Cytochrome P450 2C9 (AID 883; active means well fitted curve in the direction sought with a large enough effect; an effect the other way counts as inactive or inconclusive; further: potency means the concentration at half of the fitted maximal effect; nearly all actives have a fitted effect of over 60% in size); conditions: recombinant CYP2C9, luciferin-H luminescence, 60 min; series mostly up to 57.1 µM
Outline: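 Human CYP2C9 (10nM) hydroxylated Luciferin-H (100uM, at its KM) to luciferin in 25mM KPO4. Compound was preincubated 10 min at 37C, then NADPH regeneration started a 60 min reaction at 37C. Luminescence was read after detection reagent, normalized to 57uM sulphaphenazole.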

[14] = target: Cytochrome P450 2D6 (Homo sapiens) (UniProt P10635); assay: qHTS Assay for Inhibitors and Substrates of Cytochrome P450 2D6 (AID 891; active means well fitted curve in the direction sought with a large enough effect; an effect the other way counts as inactive or inconclusive; further: potency means the concentration at half of the fitted maximal effect; nearly all actives have a fitted effect of over 60% in size); conditions: recombinant CYP2D6, luciferin-ME EGE luminescence; series mostly up to 57.1 µM
Outline: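 Luminescent read-out of luciferin formed by 5 nM human CYP2D6 demethylating 30 uM Luciferin-ME EGE (Km level) over 60 min at room temperature after NADPH regeneration addition. Data normalized to full inhibition by 1.43 uM quinidine.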

[15] = Confirmation and Secondary Assay for Modulators of Hemoglobin Beta Chain Splicing at IVS2 654 locus (AID 910; active means well fitted curve in the direction sought with a large enough effect; an effect the other way counts as inactive or inconclusive;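 further: per-well total GFP intensity by laser scanning cytometry after 2-day treatment; % of control where 0% means no effect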); conditions: HeLa EGFP-654 splicing reporter, GFP fluorescence, 48 h; series mostly up to 38.3 µM
Outline: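 HeLa cells stably carrying EGFP interrupted by mutant beta-globin IVS2-654 intron (CMV-driven) were treated with compound for 2 days at 37C; corrected splicing was scored as total peak GFP intensity per well (488 nm excitation, 500-520 nm emission).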

[16] = Confirmation and Secondary Assay for Modulators of Hemoglobin Beta Chain Splicing at IVS2 705 locus (AID 930; active means well fitted curve in the direction sought with a large enough effect; an effect the other way counts as inactive or inconclusive;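 further: HeLa cells stably expressing the EGFP-705 splicing reporter; GFP fluorescence per well restored by corrected splicing of the IVS2-705 intron in EGFP; % of control where 0% means no effect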); conditions: HeLa EGFP-705 splicing reporter, GFP fluorescence, 48 h; series mostly up to 38.3 µM
Outline: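 Fluorescence gain (488 nm laser, 500-520 nm PMT) reflects restored correct splicing of a mutant IVS2-705 intron inside EGFP in stably transfected HeLa cells after 2-day compound treatment.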

[17] = qHTS Assay for Identification of Small Molecule Agonists for Hypoxia Response Element Signaling Pathway (AID 914; active means well fitted activation curve with a large enough effect in the signal ratio, with a control signal flat, not every such curve was filed as active; the % refers to the signal ratio; further: % of control where 0% means no effect); conditions: ME-180 (cervical carcinoma) HRE-bla reporter, beta-lactamase ratio, CoCl2, 17 h; activation: active compounds read high
Outline: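 A beta-lactamase reporter under hypoxia response element control in ME-180 cells served as the system. Compound titrations plus EC50 CoCl2 ran 17 h at 37 degrees Celsius; AC50 values were fitted from %Activity.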

Chain of Glucocorticoid receptor (Homo sapiens) (P04150 whole entry, looked up, the tested form may be a part): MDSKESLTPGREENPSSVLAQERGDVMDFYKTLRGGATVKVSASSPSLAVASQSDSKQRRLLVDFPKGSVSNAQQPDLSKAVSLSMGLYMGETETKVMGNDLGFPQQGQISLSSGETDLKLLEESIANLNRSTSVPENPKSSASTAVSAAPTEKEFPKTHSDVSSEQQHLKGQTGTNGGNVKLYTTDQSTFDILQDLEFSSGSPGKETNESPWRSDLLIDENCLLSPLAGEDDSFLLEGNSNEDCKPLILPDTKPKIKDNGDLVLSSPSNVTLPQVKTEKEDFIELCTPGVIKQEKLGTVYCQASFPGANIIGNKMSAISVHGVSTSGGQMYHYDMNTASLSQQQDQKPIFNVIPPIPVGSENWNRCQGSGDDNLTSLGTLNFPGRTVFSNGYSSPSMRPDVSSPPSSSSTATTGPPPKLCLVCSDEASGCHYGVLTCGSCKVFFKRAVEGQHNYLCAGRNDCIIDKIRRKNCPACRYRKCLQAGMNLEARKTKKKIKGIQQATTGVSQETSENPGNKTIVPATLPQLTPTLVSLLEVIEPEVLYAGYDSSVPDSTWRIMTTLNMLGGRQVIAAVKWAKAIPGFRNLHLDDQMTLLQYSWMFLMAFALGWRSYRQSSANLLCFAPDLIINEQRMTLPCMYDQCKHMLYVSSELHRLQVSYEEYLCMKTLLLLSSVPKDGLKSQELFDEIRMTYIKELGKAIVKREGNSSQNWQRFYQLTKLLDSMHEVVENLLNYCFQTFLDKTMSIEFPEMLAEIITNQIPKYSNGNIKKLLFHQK
Chain of Cytochrome P450 1A2 (Homo sapiens) (P05177 whole entry, looked up): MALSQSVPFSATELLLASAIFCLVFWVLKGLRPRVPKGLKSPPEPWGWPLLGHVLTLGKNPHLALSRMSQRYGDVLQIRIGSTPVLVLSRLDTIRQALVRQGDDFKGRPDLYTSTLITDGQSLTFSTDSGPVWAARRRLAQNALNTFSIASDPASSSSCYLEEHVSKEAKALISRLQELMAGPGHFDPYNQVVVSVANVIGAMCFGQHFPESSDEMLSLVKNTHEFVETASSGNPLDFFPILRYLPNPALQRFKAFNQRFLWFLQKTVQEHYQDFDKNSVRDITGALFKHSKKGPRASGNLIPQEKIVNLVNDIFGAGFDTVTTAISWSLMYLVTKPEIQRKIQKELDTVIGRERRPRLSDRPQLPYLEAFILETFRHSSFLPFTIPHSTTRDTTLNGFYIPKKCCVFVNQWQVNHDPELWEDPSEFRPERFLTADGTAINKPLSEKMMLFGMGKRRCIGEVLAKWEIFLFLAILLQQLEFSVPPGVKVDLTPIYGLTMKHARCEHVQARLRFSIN
Chain of 3',5'-cyclic-AMP phosphodiesterase 4B (Homo sapiens) (Q07343 whole entry, looked up): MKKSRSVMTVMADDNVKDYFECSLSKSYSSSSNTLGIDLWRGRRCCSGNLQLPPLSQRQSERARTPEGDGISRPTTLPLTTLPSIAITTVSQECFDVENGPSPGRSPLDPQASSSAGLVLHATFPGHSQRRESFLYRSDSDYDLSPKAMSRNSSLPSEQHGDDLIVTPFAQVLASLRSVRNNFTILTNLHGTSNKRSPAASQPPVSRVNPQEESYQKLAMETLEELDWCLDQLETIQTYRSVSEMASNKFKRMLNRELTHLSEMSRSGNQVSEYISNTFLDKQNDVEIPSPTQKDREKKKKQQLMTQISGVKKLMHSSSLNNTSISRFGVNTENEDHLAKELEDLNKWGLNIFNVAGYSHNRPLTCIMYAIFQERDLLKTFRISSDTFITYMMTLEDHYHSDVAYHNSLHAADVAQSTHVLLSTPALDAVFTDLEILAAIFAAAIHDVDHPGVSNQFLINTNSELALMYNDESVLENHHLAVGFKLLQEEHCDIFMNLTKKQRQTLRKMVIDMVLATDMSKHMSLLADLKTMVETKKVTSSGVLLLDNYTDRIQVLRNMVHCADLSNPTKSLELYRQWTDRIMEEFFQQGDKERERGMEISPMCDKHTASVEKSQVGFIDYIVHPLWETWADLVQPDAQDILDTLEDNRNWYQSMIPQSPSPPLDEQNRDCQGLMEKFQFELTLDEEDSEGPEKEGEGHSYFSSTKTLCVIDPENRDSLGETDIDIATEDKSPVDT
Chain of Lysosomal acid glucosylceramidase (Homo sapiens) (P04062 whole entry, looked up): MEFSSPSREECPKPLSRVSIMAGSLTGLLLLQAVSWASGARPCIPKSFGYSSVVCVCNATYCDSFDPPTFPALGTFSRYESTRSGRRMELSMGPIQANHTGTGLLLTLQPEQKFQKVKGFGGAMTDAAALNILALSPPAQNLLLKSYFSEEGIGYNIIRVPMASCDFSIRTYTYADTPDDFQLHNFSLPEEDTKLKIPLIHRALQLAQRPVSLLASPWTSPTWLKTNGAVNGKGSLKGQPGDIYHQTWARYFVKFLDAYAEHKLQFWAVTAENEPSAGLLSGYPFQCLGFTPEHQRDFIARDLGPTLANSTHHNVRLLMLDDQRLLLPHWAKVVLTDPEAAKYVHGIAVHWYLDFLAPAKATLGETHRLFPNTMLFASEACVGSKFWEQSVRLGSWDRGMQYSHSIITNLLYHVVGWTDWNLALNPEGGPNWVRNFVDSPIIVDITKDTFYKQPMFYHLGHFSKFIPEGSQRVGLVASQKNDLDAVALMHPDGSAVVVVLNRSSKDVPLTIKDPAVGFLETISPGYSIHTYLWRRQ
Chain of Cytochrome P450 3A4 (Homo sapiens) (P08684 whole entry, looked up): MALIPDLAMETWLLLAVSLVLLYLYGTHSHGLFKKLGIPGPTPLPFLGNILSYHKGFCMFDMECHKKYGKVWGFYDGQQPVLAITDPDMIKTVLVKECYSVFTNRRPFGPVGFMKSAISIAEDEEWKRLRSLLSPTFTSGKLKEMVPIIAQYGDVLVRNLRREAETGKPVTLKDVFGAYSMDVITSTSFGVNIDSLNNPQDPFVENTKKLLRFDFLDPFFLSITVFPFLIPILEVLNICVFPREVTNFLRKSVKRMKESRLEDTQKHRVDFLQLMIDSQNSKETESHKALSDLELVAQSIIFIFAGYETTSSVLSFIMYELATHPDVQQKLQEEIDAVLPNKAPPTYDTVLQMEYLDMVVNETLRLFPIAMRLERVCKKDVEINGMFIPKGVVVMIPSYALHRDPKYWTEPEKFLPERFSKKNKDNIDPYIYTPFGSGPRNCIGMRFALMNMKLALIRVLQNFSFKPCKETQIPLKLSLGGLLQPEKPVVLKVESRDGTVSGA
Chain of Cytochrome P450 2C9 (Homo sapiens) (P11712 whole entry, looked up): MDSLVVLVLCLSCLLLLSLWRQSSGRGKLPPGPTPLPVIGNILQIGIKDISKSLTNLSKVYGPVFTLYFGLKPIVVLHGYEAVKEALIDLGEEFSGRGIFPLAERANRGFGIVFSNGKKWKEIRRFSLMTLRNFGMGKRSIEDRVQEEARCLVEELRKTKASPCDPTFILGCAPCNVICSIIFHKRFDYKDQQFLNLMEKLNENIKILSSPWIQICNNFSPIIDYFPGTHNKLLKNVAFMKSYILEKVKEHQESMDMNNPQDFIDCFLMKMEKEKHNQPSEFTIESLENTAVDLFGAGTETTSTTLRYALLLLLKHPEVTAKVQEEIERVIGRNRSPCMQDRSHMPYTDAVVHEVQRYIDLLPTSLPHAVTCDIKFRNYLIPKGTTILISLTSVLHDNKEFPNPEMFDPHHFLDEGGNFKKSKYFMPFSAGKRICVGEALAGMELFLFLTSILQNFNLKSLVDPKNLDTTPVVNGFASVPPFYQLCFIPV
Chain of Cytochrome P450 2D6 (Homo sapiens) (P10635 whole entry, looked up): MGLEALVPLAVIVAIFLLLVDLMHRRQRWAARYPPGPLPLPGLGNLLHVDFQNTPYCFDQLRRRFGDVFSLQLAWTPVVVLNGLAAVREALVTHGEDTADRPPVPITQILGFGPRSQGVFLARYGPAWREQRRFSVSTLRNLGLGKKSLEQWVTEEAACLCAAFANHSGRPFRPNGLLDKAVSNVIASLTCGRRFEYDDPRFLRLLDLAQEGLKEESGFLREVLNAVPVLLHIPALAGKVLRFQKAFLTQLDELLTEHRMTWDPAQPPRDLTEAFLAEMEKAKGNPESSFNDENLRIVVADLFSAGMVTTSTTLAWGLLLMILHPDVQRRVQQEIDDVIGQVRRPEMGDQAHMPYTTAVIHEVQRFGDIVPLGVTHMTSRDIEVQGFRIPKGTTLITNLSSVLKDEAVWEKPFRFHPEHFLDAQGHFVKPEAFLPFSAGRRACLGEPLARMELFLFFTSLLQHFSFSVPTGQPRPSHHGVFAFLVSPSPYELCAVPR

COc1ccc(Oc2ncc3ncc(=O)n(Cc4cccs4)c3n2)cc1
active: Potency [3] 10 µM | Potency [10] 3.16 µM
inactive: Potency [1] > 11.4 µM | activity change, negative = inhibition [2] -29.2% | activity change, negative = inhibition [4] -6.6% | activity, negative = inhibition [5] -28.6% | Potency [6] > 9.22 µM | Potency [7] > 46 µM | Potency [8] | Potency [9] | Potency [11] | outcome [12]

COc1ccc(-c2nc3cnc(N4CCOCC4)nc3n(CCC#N)c2=O)cc1
inactive: Potency [1] > 11.4 µM | activity change, negative = inhibition [2] 3.37% | activity change, negative = inhibition [4] 2.6% | activity, negative = inhibition [5] 16.9% | Potency [6] > 9.22 µM | Potency [7] > 46 µM | Potency [8] | Potency [9] | outcome [12]
active: Potency [3] 3.16 µM

O=c1cnc2cnc(Oc3cccc(Cl)c3)nc2n1C1CC1
active: Potency [3] 2.51 µM | Potency [13] 6.31 µM
inactive: Potency [1] > 11.4 µM | activity change, negative = inhibition [2] -27.3% | activity change, negative = inhibition [4] 0.268% | activity, negative = inhibition [5] -9.7% | Potency [6] > 9.22 µM | Potency [7] > 46 µM | Potency [8] | Potency [9] | outcome [12]

COc1ccc(Oc2ncc3nc(C)c(=O)n(CCC#N)c3n2)cc1
inactive: Potency [1] > 11.4 µM | activity change, negative = inhibition [2] -15.5% | activity change, negative = inhibition [4] 8.56% | activity, negative = inhibition [5] -12.9% | Potency [6] > 9.22 µM | Potency [7] > 46 µM | Potency [8] | Potency [9] | outcome [12]
active: Potency [3] 25.1 µM

COc1ccc(-n2c(=O)cnc3cnc(Oc4cccc(Cl)c4)nc32)cc1
active: Potency [3] 7.94 µM
inactive: Potency [1] > 11.4 µM | activity change, negative = inhibition [2] -9.58% | activity change, negative = inhibition [4] 4.93% | activity, negative = inhibition [5] -9.34% | Potency [6] > 9.22 µM | Potency [7] > 46 µM | Potency [8] | Potency [9] | Potency [11] | outcome [12]

CN(C)Cc1ccccc1-c1nccc(NC2CC2)n1
active: Potency [3] 1.58 µM | Potency [14] 0.631 µM
inactive: Potency [1] > 11.4 µM | activity change, negative = inhibition [2] -4.26% | activity change, negative = inhibition [4] 1.25% | activity, negative = inhibition [5] 5.09% | Potency [6] > 46 µM | Potency [7] > 46 µM | Potency [8] | Potency [9] | Potency [11] | Potency [15] | outcome [16] | outcome [12]

COCCn1c(=O)c(-c2ccc(F)cc2)nc2cncnc21
active: Potency [3] 0.501 µM
inactive: Potency [1] > 11.4 µM | activity change, negative = inhibition [2] -7.99% | activity change, negative = inhibition [4] 1.81% | activity, negative = inhibition [5] 2.35% | Potency [6] > 9.22 µM | Potency [7] > 46 µM | Potency [8] | Potency [9] | Potency [11] | activation [17] 3.14% | outcome [12]

COc1cccc(Nc2ncc3nc(CCc4ccccc4)c(=O)n(CCC#N)c3n2)c1
inactive: Potency [1] > 11.4 µM | activity change, negative = inhibition [2] -11.6% | Potency [3] | activity change, negative = inhibition [4] -14.1% | activity, negative = inhibition [5] -2.69% | Potency [6] > 9.22 µM | Potency [7] > 46 µM | Potency [8] | Potency [11] | outcome [12]

COc1ccc(Oc2ncc3nc(-c4ccc(Cl)cc4)c(=O)n(C)c3n2)cc1
active: Potency [3] 0.631 µM
inactive: Potency [1] > 11.4 µM | activity change, negative = inhibition [2] -22.1% | activity change, negative = inhibition [4] -2.12% | activity, negative = inhibition [5] -5.79% | Potency [6] > 9.22 µM | Potency [7] > 46 µM | Potency [8] | Potency [9] | Potency [11] | outcome [12]

c1ccc2c(NC3CC3)nc(-c3ccoc3)nc2c1
inactive: activity change, negative = inhibition [2] 14.4% | activity change, negative = inhibition [4] -16.4% | activity, negative = inhibition [5] -5.96% | Potency [6] > 46 µM | Potency [7] > 46 µM | Potency [8] | Potency [11] | outcome [12]
active: Potency [1] 3.8 µM | Potency [3] 0.316 µM | Potency [10] 3.98 µM
